TSHR ag – activates the human thyroid stimulating hormone receptor; HEK293-CNG-TSHR cells (CNG channel as cAMP sensor), membrane potential dye, cAMP; Potency, µM (titrated, usually from 57.1 µM), for inactives: top-dose activation, hits mostly activators; 0.48% of 73,000 active; active means well fitted activation curve with a large enough effect in the main read-out, with a control signal flat, not every such curve was filed as active; inconclusive means small, poorly fitted or top-dose-only effect, or a change in a side signal; inactive means no such curve, though single readings can be large or run the other way; % of control where 0% means no effect;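 further: the control signal comes from parental cells without the receptor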
Target sequence (P16473 whole entry, looked up): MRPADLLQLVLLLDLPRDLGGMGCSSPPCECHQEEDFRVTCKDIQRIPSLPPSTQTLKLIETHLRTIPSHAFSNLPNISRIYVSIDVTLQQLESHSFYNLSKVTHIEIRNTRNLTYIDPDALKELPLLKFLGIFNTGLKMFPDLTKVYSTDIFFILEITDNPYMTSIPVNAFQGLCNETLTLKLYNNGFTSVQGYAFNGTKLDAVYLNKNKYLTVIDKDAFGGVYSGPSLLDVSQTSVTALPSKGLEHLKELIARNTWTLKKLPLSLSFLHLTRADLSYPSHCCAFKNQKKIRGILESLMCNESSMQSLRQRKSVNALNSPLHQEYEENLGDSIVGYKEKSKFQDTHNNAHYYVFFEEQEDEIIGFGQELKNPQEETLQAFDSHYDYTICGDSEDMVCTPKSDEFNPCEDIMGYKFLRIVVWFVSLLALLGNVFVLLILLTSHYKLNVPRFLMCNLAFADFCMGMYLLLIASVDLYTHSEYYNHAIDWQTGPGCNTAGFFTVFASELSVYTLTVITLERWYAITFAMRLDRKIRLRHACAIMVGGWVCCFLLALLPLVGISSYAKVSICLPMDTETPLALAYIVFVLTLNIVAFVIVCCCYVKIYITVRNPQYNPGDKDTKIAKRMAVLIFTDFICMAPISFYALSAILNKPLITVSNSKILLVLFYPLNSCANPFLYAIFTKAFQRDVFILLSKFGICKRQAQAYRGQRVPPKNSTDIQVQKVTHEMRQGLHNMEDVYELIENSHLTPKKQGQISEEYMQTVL
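HEK 293 cells stably expressing TSHR and a cAMP-gated CNG channel; parental CNG-only cells as counterscreen. Cells preloaded 60 min with membrane potential dye plus 100 uM RO 20-1724, then compound 30 min; fluorescence read at 590 nm.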
IkB signaling – inhibitors of IkB signaling in ABC-DLBCL cells. Potency, µM (doses to about 57.1 µM), inactives show top-dose IkBa stabilization activation. 0.04% of 110,000 active. ABC-DLBCL IkBa-CBG/CBR dual luciferase ratio, 4 h; response scale: scaled: untreated 0%, proteasome inhibitor 100%; active means well fitted curve in the direction sought with a large enough effect in the signal ratio, not every such curve was filed as active; inconclusive means small, poorly fitted or top-dose-only effect, or a change in a side signal; the % refers to the signal ratio;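 further: the direction sought is a rising ratio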
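In this assay, an IκBα–CBG68 fusion accumulates when IKK-driven degradation is blocked; native CBR normalizes for cell number. OCI-Ly3 cells were treated 4 h with compound and doxycycline, then green and red light read after Chroma-Glo addition.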
p53ts 39C tox – cytotoxicity in p53ts cells at nonpermissive temperature; H1299-p53A138V viability at 39C, ATP luminescence, 24 h; Potency, µM (titrated, usually from 46.1 µM), inactives show top-dose activity change, negative = cell killing, hits mostly cytotoxic; 1.5% of 130,000 active; further: on the % scale 0 is the no-effect control and ±100 the full control effect; nearly all actives have a fitted effect of over 55% in size
HEK293 cAMP ctrl – raises cAMP in parental HEK293 cells, TSHR agonist counter-screen | 2.5% of 73,000 active | parental HEK293 CNG cAMP sensor, membrane potential fluorescence | Potency, µM (top dose mostly 57.1 µM), for inactives: top-dose activation, most hits filed as activators; further: % of control where 0% means no effect; nearly all actives have a fitted effect of over 55% in size
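Counterscreen for endogenous-receptor signalling: CNG-channel HEK 293 cells report cAMP rise by membrane depolarization. After 60 min dye equilibration with 100 uM RO 20-1724, compounds incubated 30 min before bottom-read fluorescence at 590 nm.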
p53ts 32C tox – cytotoxicity in p53ts cells at permissive temperature. H1299-p53A138V at 32C, ATP luminescence viability, 24 h. Potency, µM (doses to about 46.1 µM), inactives show at the top dose activity change, negative = cytotoxicity, usual class: cytotoxic. 0.93% of 130,000 active;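 further: 0% = DMSO and -100% = full killing by reference compound; nearly all actives have a fitted effect of over 55% in size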
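Viability by ATPlite luminescence after 24 h compound treatment (up to 46 uM) at the permissive 32C. Cells are H1299 carrying p53 A138V. Scale runs from DMSO basal to 100 uM tamoxifen as full kill; AC50 from Hill fits.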
Peg3 imprint – inducers of genomic imprint erasure in mouse ES cells. mouse ES Peg3-LacZ reporter, beta-gal luminescence, 40 h. Potency, µM (highest dose often 60.7 µM), for the others: at the highest dose activity change, positive = activation, usual class: activators. 0.02% of 110,000 active. AID 1948
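Imprint erasure is scored as LacZ activity from the silenced maternal Peg3 allele in feeder-free female ES cells cultured 40 h with LIF. Luminescence is normalized to in-plate negative controls and fitted to the Hill equation.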
* hit, by the source's call; ? = inconclusive; / = no result given; [ ] = another dose, or the depositor's remark. The list is not random: actives were taken first. Their share in the collection is about 3.1%. Unless noted, the call rests on the fitted dose curve; in most records, active means well fitted curve in the direction sought with a large enough effect; inconclusive means small, poorly fitted or top-dose-only effect, or another doubt; inactive means no such curve, though single readings can be large; an effect the other way counts as inactive or inconclusive. Potency means the concentration at half of the fitted maximal effect.

SMILES	TSHR ag	IkB signaling	p53ts 39C tox	HEK293 cAMP ctrl	p53ts 32C tox	Peg3 imprint
COC(=O)c1ccc(Cn2c(SCc3cccc(C)c3)nc3ccncc32)cc1	/	6.7%	?	/	25.1µM*	-9.8%[10.9 µM]
C/C(=C\C(=O)c1ccc(C)o1)Nc1ccc2c(c1)OCO2	?	-3.3%	1.3%	?	-5.3%	-12.5%
COCC(=O)NCc1ccc2c(c1)OCO2	-6.1%	0.6%	-10.6%	13.0%	-8.9%	-12.4%
O=C(Nc1ccc2c(c1)OCO2)c1cccc2c1C(=O)N(C1CCCCC1)C2	3.16µM*	-1.6%	-2.8%	18.8%	2.6%	2.9%
CCOC(=O)c1ccc(N2C(=O)c3n[nH]c(C)c3C2c2ccccc2)cc1 (stereo not drawn)	?	0.5%	92.2%	31.6µM*	37.5%	3.1%
O=c1cc(-c2ccccc2O)oc2cc(O)ccc12	/	/	?	/	-28.1%	/
CCOC(=O)C1=C(N)OC2=C(C(=O)CC(C)(C)C2)C1c1cccnc1 (stereo not drawn)	?	-0.4%	0.2%	?	9.5%	3.8%
Cc1c(C(=O)NCCc2ccc(S(N)(=O)=O)cc2)sc2nc3n(c(=O)c12)CCCC3	/	-0.9%	-1.0%	/	-10.2%	-11.1%[10.9 µM]
CCc1ccccc1NC(=O)c1cc2sc(Cl)cc2n1CC	/	0.0%	-7.4%	/	0.3%	-9.6%[10.9 µM]
Cn1c(C(=O)NCc2ccccc2Cl)cc2sc(Cl)cc21	/	?	?	/	-28.3%	-6.1%[10.9 µM]
Cc1cccc(C)c1Nc1nc2ccccc2nc1NS(=O)(=O)c1ccccc1	/	?	3.5%	/	-3.1%	-11.2%[10.9 µM]
COc1ccc(OC)c(-c2nnc3n(CCc4ccccc4)c(=O)c4ccccc4n23)c1	/	?	12.6µM*	/	6.1%	-13.2%[10.9 µM]
CCOc1ccc(-c2cc(C(=O)N3CCN(c4ccc(C)cc4)C(C)C3)c3ccccc3n2)cc1 (stereo not drawn)	/	-2.0%	20µM*	/	15.8µM*	-20.5%[10.9 µM]
COC(=O)c1ccc(CSc2nc(-c3ccc(OC)cc3)nc3c2c(=O)n(C)c(=O)n3C)o1	5.3%	0.0%	12.6%	10.6%	15.7%	-9.6%
O=c1cc(-c2cccc(O)c2O)oc2ccccc12	27.0%	0.2%[11.4 µM]	10µM*	23.4%	?	-61.8%
COCCCNC(=O)c1cc(-c2ccc(OC)cc2)nc2n[nH]c(-c3ccc(Cl)cc3)c12	/	0.0%	-1.3%	/	5.3%	-2.3%[10.9 µM]
Cc1ccc(C(=O)Nc2nc3ccccc3c(=O)s2)cc1	4.7%	?	15.8µM*	11.9%	12.6µM*	/
COc1ccc(-c2cc(C(=O)NCCc3ccccc3)c3c(-c4ccc(Cl)cc4)[nH]nc3n2)cc1	/	4.1%	12.6µM*	/	12.6µM*	-27.2%[10.9 µM]
COc1ccc2nc(-c3cccc(N)c3)[nH]c2c1	/	/	15.8µM*	/	7.94µM*	/
O=C1CCCc2cc(S(=O)(=O)N3CCCC(C(=O)Nc4ccc(F)c(Cl)c4)C3)ccc2N1 (stereo not drawn)	/	?	-11.7%	/	-5.0%	24.9%[10.9 µM]
O=C(NCc1ccccc1Cl)c1cccc(C(F)(F)F)c1	/	/	15.8µM*	/	-25.3%	/
CCCCNc1nc(C)nc2c1nc(-c1ccccc1)n2CCN(C)C	?	/	-5.0%	25.1µM*	3.5%	-12.6%
COc1ccc(CNc2oc(COc3cccc(C)c3)nc2C#N)cc1	/	?	-20.4%	/	23.1%	-8.3%[10.9 µM]
CCOc1ccc(N2C(=O)CC(SCCN)C2=O)cc1 (stereo not drawn)	-4.2%	-0.3%	12.6µM*	15.3%	12.6µM*	/
CCNc1oc(COc2cccc(C)c2)nc1C#N	?	-0.4%	-15.3%	?	-9.2%	-10.9%
SMILES	TSHR ag	IkB signaling	p53ts 39C tox	HEK293 cAMP ctrl	p53ts 32C tox	Peg3 imprint
O=C(Nc1ccccc1N1CCN(c2ccccc2)CC1)C1CCCCC1	?	-0.4%	7.5%	7.94µM*	4.2%	2.9%
Nc1ccc(O)c(-c2nc3ccccc3s2)c1	-27.3%	?	-24.0%	-4.0%	-11.1%	-85.9%
O=C(CSc1nnc(-c2ccccn2)n1Cc1ccco1)c1ccccc1	16.4%	-2.3%	1.1%	9.2%	7.5%	-6.3%
CCc1ccc2occ(CC(=O)Nc3c(C(=O)Nc4ccc(C)cc4)oc4ccccc34)c2c1	/	?	31.6µM*	/	-29.4%	-3.5%[10.9 µM]
O=C(CSc1ccccc1)NCc1ccc2c(c1)CCN2C(=O)c1ccc(Cl)cc1	/	-0.6%	?	/	-5.2%	-15.2%[10.9 µM]
Cc1ccccc1NC(=O)CSc1nc2c(oc3ccccc32)c(=O)n1-c1ccccc1F	/	2.0%	-17.3%	/	24.5%	-11.5%[10.9 µM]
Cc1cc2c(cc3c(SCc4cccc(F)c4)nnc(C)n32)o1	/	-1.4%	-28.3%	/	-5.4%	-14.6%[10.9 µM]
CC(C)C(OC(=O)c1ccco1)C(=O)NCc1ccccc1 (stereo not drawn)	?	1.5%	8.3%	25.1µM*	-6.8%	-5.6%
Cc1ccc(C(=O)Nc2ccc3c(c2)OCO3)o1	0.9%	0.0%	?	-2.4%	10µM*	-84.5%
COc1ccc(NS(=O)(=O)c2ccc3c(c2)n(C)c(=O)c(=O)n3C)cc1Cl	/	?	-9.5%	/	2.5%	-9.9%[10.9 µM]
O=C(C1CCCCC1)N1CCCC(c2nc3c(nnn3Cc3ccccc3)c(=O)[nH]2)C1 (stereo not drawn)	?	-0.5%	?	?	24.5%	-1.8%
O=c1cnc2cnc(N3CCOCC3)nc2n1Cc1ccc(F)cc1	?	-0.3%[11.4 µM]	13.1%	2.51µM*	0.7%	/
Cc1cccc(CSC2=NCCN2C(=O)c2ccc(Br)o2)c1	?	4.8%	-15.2%	31.6µM*	-2.7%	-18.6%
CCOC(=O)Cc1c(C)nc(-c2ccccc2)[nH]c1=O	?	2.0%	3.5%	?	-6.6%	-11.5%
COc1ccccc1NC(=O)C1=C(C)Nc2nc(SCc3ccccc3F)nn2C1c1ccncc1 (stereo not drawn)	/	-0.6%	-15.1%	/	1.1%	5.9%[10.9 µM]
Cc1cccc(Cn2c(N(C)Cc3ccccc3)nc3c2c(=O)[nH]c(=O)n3C)c1	9.7%	5.0%	5.01µM*	8.3%	6.31µM*	-46.2%
CCOC(=O)c1sc2ncn(CC(=O)Nc3ccc(C)cc3C)c(=O)c2c1C	/	2.6%	7.0%	/	7.0%	-4.3%[10.9 µM]
CC(C(=O)Nc1ccccc1C(F)(F)F)n1nc(-c2ccccc2)c2c(c1=O)CCCC2 (stereo not drawn)	/	?	-9.6%	/	19.0%	-6.7%[10.9 µM]

Compound activity as filed in PubChem.
